In the supplement of paper PMC11732987, “Enantioselective OTUD7B fragment discovery through chemoproteomics screening and high-throughput optimisation” (Communications Chemistry, 2025):

Tests used:
Assay in all cases: log2 ratio of Biotin-Ahx-Ub-VS probe labelling (compound/DMSO); higher = less target engagement, active = hit call of the paper (q ≤ 0.05, log2 ratio ≤ -1)
Settings in all cases: treatment time: 3 h
[1] = compound: CCC1N(CCc2sccc12)C(=O)CCl
Procedure, shortened: (§1)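 HEK293T lysate (495 µg per sample, in Tris/CHAPS/IGEPAL buffer with protease inhibitors) was exposed in triplicate to compound at 50 or 200 µM, or to DMSO, for 3 h, then to Biotin-Ahx-Ub-VS (0.5 µM final) for 1 h. The labelled DUBs were enriched on NeutrAvidin, digested with LysC and trypsin, and analysed by diaPASEF LC-MS/MS. Average base-two log ratios of compound over DMSO came from median-normalised label-free quantities by unpaired t-test. Only proteins with at least 2 unique peptides were used.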

[2] = compound: CN1c2ccccc2C(CS1(=O)=O)NC(=O)CCl
Procedure, shortened: as §1

[3] = compound: Cl.ClCC(=O)N1CCc2ncncc2C1
Procedure, shortened: as §1

[4] = compound: Cl.Cn1ncc2C(CCCc12)NC(=O)CCl
Procedure, shortened: as §1

[5] = compound: ClCC(=O)NC1CCOc2ccccc12
Procedure, shortened: as §1

[6] = compound: ClCC(=O)NC1CCCc2ccccc12
Procedure, shortened: (§2)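 In triplicate, 495 µg portions of HEK293T lysate in Tris/CHAPS/IGEPAL buffer with protease inhibitors received compound across a concentration series or vehicle for 3 h, followed by 1 h with 0.5 µM final Biotin-Ahx-Ub-VS. After NeutrAvidin enrichment and LysC/trypsin digestion, the labelled deubiquitinases were measured by diaPASEF LC-MS/MS and quantified label-free in Spectronaut with global-median normalisation. Each value is an average compound-to-vehicle ratio from an unpaired t-test, expressed as log2 and restricted to proteins having two or more unique peptides.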

[7] = compound: ClCC(=O)N[C@@H]1CCCc2ccccc12
Procedure, shortened: as §2

[8] = compound: ClCC(=O)N[C@H]1CCCc2ccccc12
Procedure, shortened: as §2

[9] = compound: CCC1N(CCc2cc(OC)c(Cl)cc12)C(=O)CCl
Procedure, shortened: as §1

[10] = compound: CCCC1N(CCc2cc(OC)c(OC)cc12)C(=O)CCl
Procedure, shortened: as §1

[11] = compound: CN(Cc1cccc(Br)c1)C(=O)CCl
Procedure, shortened: as §1

[12] = compound: CN(Cc1cccc(OCc2ccccc2C)c1)C(=O)CCl
Procedure, shortened: as §1

[13] = compound: CN(Cc1ccccc1)C(=O)CCl
Procedure, shortened: as §1

[14] = compound: COc1ccc(CN(C)C(=O)CCl)cc1
Procedure, shortened: as §1

[15] = compound: COc1cccc(CN(CCCc2ccccc2)C(=O)CCl)c1
Procedure, shortened: as §1

[16] = compound: ClCC(=O)N1CCc2cc(Cl)c(Cl)cc2C1
Procedure, shortened: as §1

[17] = compound: ClCC(=O)N1CCc2nc(ncc2C1)-c1ccccc1
Procedure, shortened: as §1

[18] = compound: ClCC(=O)N1CCc2nocc2C1
Procedure, shortened: as §1

[19] = compound: ClCC(=O)N1CCc2scc(Br)c2C1
Procedure, shortened: as §1

[20] = compound: ClCC(=O)NC(C1CCCC1)c1cccs1
Procedure, shortened: as §1

Measured: log2 ratio of Biotin-Ahx-Ub-VS probe labelling

USP10 (UniProt Q14694)
Chain of UniProt Q14694 (Q14694 whole entry): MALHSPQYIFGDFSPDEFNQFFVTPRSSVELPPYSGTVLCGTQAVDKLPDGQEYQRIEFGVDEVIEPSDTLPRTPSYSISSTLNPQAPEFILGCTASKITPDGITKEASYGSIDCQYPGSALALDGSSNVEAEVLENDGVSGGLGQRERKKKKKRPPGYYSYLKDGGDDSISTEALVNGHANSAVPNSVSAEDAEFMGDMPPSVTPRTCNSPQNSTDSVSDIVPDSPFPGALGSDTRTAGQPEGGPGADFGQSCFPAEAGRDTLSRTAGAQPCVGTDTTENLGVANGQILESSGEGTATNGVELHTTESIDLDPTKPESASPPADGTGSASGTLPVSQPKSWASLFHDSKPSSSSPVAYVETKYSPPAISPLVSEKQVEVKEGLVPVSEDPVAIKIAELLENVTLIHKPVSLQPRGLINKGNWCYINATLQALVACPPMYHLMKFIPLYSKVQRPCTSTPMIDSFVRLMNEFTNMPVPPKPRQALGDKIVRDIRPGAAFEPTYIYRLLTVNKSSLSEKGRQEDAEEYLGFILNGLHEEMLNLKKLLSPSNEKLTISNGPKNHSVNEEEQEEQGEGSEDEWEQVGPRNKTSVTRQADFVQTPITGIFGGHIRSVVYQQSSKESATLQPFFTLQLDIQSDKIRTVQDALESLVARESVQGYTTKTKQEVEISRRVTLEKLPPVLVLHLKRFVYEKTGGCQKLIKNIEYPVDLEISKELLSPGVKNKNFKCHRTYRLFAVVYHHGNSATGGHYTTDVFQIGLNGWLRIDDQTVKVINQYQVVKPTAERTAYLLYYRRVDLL
inactive: [1]; compound concentration: 50uM -0.19 | [1]; compound concentration: 200uM -0.0252 | [2]; compound concentration: 50uM -0.181 | [2]; compound concentration: 200uM -0.0808 | [3]; compound concentration: 50uM -0.0803 | [3]; compound concentration: 200uM -0.275 | [4]; compound concentration: 50uM -0.122 | [4]; compound concentration: 200uM 0.147 | [5]; compound concentration: 50uM 0.0122 | [5]; compound concentration: 200uM 0.0383 | [6]; compound concentration: 0.78uM -0.0342 | [6]; compound concentration: 1.56uM -0.0587 | [6]; compound concentration: 3.13uM -0.0649 | [6]; compound concentration: 6.25uM -0.0649 | [6]; compound concentration: 12.5uM -0.132 | [6]; compound concentration: 25uM -0.0689 | [6]; compound concentration: 50uM -0.0491 | [6]; compound concentration: 100uM -0.183 | [6]; compound concentration: 200uM -0.0607 | [7]; compound concentration: 0.78uM -0.0933 | [7]; compound concentration: 1.56uM -0.139 | [7]; compound concentration: 3.13uM -0.0782 | [7]; compound concentration: 6.25uM -0.0824 | [7]; compound concentration: 12.5uM -0.0687 | [7]; compound concentration: 25uM -0.0178 | [7]; compound concentration: 50uM 0.00497 | [7]; compound concentration: 100uM -0.08 | [7]; compound concentration: 200uM -0.0678 | [8]; compound concentration: 0.78uM -0.0203 | [8]; compound concentration: 1.56uM -0.0495 | [8]; compound concentration: 3.13uM -0.0618 | [8]; compound concentration: 6.25uM -0.0539 | [8]; compound concentration: 12.5uM 0.0103 | [8]; compound concentration: 25uM -0.0249 | [8]; compound concentration: 50uM -0.0723 | [8]; compound concentration: 100uM 0.0262 | [8]; compound concentration: 200uM -0.109 | [9]; compound concentration: 50uM -0.0451 | [9]; compound concentration: 200uM -0.029 | [10]; compound concentration: 50uM -0.317 | [10]; compound concentration: 200uM -0.194 | [11]; compound concentration: 50uM -0.146 | [11]; compound concentration: 200uM -0.153 | [12]; compound concentration: 50uM -0.287 | [12]; compound concentration: 200uM -0.0982 | [13]; compound concentration: 50uM -0.177 | [13]; compound concentration: 200uM 0.0371 | [14]; compound concentration: 50uM -0.151 | [14]; compound concentration: 200uM -0.0732 | [15]; compound concentration: 50uM -0.12 | [15]; compound concentration: 200uM 0.0548 | [16]; compound concentration: 50uM -0.188 | [16]; compound concentration: 200uM -0.0346 | [17]; compound concentration: 50uM -0.0484 | [17]; compound concentration: 200uM -0.151 | [18]; compound concentration: 50uM -0.2 | [18]; compound concentration: 200uM -0.136 | [19]; compound concentration: 50uM -0.066 | [19]; compound concentration: 200uM 0.0425 | [20]; compound concentration: 50uM -0.148 | [20]; compound concentration: 200uM 0.0706

USP34 (UniProt Q70CQ2)
Chain of UniProt Q70CQ2 (Q70CQ2 whole entry): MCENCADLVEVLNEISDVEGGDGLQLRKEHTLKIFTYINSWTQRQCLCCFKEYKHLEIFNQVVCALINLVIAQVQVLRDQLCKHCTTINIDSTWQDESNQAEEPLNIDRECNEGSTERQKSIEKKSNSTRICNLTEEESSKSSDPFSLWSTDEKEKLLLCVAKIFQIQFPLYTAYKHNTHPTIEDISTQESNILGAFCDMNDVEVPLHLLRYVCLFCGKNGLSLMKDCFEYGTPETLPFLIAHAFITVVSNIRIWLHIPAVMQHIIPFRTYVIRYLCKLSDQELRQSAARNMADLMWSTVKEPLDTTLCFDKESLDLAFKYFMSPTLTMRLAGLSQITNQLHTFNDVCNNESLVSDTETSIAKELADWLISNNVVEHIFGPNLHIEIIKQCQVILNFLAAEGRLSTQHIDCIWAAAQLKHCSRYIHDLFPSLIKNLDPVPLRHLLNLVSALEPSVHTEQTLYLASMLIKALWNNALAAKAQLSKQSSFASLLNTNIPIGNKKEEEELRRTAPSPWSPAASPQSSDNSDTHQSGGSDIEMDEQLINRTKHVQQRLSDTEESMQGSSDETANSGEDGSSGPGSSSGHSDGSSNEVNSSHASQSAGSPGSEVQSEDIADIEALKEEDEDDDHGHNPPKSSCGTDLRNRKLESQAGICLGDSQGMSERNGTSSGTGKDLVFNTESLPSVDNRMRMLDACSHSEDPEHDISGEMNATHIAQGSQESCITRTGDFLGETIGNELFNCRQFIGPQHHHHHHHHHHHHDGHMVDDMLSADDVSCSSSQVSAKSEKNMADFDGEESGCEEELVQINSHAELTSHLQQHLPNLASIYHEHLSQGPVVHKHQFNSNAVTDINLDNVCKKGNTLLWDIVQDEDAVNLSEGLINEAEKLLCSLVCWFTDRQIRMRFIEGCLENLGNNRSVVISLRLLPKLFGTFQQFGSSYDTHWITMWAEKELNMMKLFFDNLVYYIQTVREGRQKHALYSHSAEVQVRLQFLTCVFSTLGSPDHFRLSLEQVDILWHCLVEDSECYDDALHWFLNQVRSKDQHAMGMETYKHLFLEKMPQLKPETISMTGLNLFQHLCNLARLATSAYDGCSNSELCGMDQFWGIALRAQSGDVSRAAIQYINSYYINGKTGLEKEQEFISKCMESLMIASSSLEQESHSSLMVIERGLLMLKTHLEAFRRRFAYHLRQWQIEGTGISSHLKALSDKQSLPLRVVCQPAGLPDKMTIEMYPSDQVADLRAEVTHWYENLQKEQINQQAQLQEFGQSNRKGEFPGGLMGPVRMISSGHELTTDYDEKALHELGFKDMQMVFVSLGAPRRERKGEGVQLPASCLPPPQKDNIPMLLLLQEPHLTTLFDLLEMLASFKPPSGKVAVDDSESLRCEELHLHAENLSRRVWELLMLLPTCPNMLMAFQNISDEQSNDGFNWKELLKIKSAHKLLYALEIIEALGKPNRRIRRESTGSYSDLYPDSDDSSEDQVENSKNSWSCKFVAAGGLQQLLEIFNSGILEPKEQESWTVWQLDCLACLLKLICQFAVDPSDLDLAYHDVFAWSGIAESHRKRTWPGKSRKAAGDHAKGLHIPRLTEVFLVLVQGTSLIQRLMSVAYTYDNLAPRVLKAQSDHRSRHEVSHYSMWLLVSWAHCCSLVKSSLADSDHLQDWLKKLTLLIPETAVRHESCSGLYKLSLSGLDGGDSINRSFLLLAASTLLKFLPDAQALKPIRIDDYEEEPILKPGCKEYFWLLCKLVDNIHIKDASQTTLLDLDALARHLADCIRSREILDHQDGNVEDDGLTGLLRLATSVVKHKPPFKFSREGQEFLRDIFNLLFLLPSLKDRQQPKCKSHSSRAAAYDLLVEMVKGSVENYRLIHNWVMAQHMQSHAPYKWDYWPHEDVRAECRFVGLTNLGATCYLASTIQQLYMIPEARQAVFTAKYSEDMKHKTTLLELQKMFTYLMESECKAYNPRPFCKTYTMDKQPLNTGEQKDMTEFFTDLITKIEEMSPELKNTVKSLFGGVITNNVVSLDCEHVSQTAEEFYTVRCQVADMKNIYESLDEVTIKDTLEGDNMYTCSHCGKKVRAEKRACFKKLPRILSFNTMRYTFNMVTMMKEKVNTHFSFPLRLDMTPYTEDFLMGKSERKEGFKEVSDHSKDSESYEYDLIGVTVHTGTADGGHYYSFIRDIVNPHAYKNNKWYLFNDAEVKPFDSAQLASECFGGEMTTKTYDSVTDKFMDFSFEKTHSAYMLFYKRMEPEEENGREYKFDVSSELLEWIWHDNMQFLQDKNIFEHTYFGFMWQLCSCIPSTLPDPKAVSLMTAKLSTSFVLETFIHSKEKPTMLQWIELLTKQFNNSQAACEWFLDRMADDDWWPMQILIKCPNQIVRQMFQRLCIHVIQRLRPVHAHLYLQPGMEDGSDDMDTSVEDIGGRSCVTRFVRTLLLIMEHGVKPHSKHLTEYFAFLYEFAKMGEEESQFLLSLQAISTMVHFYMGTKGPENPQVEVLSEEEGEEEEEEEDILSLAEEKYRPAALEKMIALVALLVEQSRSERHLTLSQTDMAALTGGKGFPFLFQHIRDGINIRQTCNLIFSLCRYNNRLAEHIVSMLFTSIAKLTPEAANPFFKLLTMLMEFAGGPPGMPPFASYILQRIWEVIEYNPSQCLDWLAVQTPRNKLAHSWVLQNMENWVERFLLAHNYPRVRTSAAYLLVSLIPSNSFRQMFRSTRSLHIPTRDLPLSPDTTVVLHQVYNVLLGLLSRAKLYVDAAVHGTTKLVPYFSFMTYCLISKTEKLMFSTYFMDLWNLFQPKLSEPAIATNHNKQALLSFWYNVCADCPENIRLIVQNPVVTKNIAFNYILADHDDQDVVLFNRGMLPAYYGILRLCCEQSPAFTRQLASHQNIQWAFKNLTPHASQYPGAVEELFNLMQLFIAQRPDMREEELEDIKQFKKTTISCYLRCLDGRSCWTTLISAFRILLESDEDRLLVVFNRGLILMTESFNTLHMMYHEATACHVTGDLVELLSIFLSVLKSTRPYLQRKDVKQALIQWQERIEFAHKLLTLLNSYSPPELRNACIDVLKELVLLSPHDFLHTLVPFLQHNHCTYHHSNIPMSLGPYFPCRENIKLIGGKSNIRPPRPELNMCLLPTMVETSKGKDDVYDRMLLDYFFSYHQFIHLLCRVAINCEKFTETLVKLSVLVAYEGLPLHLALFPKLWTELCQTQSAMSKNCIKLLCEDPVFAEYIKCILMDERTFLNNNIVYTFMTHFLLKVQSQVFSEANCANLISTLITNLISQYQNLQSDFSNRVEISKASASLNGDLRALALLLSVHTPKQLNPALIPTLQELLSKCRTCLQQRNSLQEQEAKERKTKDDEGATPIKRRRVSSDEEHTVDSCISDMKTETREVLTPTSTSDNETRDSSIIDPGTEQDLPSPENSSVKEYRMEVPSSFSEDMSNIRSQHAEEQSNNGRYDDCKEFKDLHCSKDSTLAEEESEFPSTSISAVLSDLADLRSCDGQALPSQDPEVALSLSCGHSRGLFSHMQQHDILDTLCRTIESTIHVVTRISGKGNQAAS
active: [9]; compound concentration: 200uM -1.07 | [16]; compound concentration: 200uM -1.47
inactive: [1]; compound concentration: 50uM 0.0562 | [1]; compound concentration: 200uM 0.0678 | [2]; compound concentration: 50uM -0.259 | [2]; compound concentration: 200uM -0.515 | [3]; compound concentration: 50uM -0.659 | [3]; compound concentration: 200uM 0.31 | [4]; compound concentration: 50uM 0.745 | [4]; compound concentration: 200uM -0.98 | [5]; compound concentration: 50uM -0.212 | [5]; compound concentration: 200uM -0.0537 | [6]; compound concentration: 0.78uM 0.221 | [6]; compound concentration: 1.56uM 0.0458 | [6]; compound concentration: 3.13uM 0.0621 | [6]; compound concentration: 6.25uM -0.0557 | [6]; compound concentration: 12.5uM -0.314 | [6]; compound concentration: 25uM 0.126 | [6]; compound concentration: 50uM 0.134 | [6]; compound concentration: 100uM 0.11 | [6]; compound concentration: 200uM -0.619 | [7]; compound concentration: 0.78uM -0.0727 | [7]; compound concentration: 1.56uM -0.0851 | [7]; compound concentration: 3.13uM -0.276 | [7]; compound concentration: 6.25uM -0.184 | [7]; compound concentration: 12.5uM -0.209 | [7]; compound concentration: 25uM -0.23 | [7]; compound concentration: 50uM -0.396 | [7]; compound concentration: 100uM 0.0355 | [7]; compound concentration: 200uM 0.0474 | [8]; compound concentration: 0.78uM 0.0344 | [8]; compound concentration: 1.56uM -0.271 | [8]; compound concentration: 3.13uM -0.199 | [8]; compound concentration: 6.25uM 0.0878 | [8]; compound concentration: 12.5uM 0.322 | [8]; compound concentration: 25uM -0.00214 | [8]; compound concentration: 50uM 0.198 | [8]; compound concentration: 100uM 0.181 | [8]; compound concentration: 200uM -0.295 | [9]; compound concentration: 50uM 0.165 | [10]; compound concentration: 50uM 0.0993 | [10]; compound concentration: 200uM 0.244 | [11]; compound concentration: 50uM 0.504 | [11]; compound concentration: 200uM 0.192 | [12]; compound concentration: 50uM 0.154 | [12]; compound concentration: 200uM -0.582 | [13]; compound concentration: 50uM 0.682 | [13]; compound concentration: 200uM -0.913 | [14]; compound concentration: 50uM 0.746 | [14]; compound concentration: 200uM -0.399 | [15]; compound concentration: 50uM -0.287 | [15]; compound concentration: 200uM -0.935 | [16]; compound concentration: 50uM -0.17 | [17]; compound concentration: 50uM 0.583 | [17]; compound concentration: 200uM -0.403 | [18]; compound concentration: 50uM 0.31 | [18]; compound concentration: 200uM -0.0396 | [19]; compound concentration: 50uM 0.689 | [19]; compound concentration: 200uM -0.0731 | [20]; compound concentration: 50uM -0.0579 | [20]; compound concentration: 200uM -0.14
